# Source: the supplement of paper PMC9262897, “Low-cost anti-mycobacterial drug discovery using engineered E. coli” (Nature Communications, 2022)
# Counter-ions that a name gives are not always drawn. ± gives the standard deviation of the averaged measurements.
# What was measured:
# Assay in all cases: growth (OD600 after 10 h); higher = more growth (less inhibition)
# [1] = system: E. coli TESEC Alr+ wild-type control; conditions: compound 0.1 mM; raw OD600 reference: median of DMSO wells 0.241, cell-free background 0.041
# Procedure: (§1)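 TESEC Mtb Alr E. coli, or the Alr+ wild-type control, in 384-well plates with Prestwick library compounds at 0.1 mM and 1% DMSO, across arabinose induction levels of 1E3 to 1E7 nM. Growth is read as OD600 after 10 h at 37 °C in triplicate biological replicates.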
# [2] = system: E. coli TESEC Mtb Alr; conditions: compound 0.1 mM
# Procedure: as §1
# [3] = system: E. coli TESEC Mtb Asd; conditions: compound 0.1 mM
# Procedure: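 TESEC E. coli strains in which the native enzyme is deleted and replaced by arabinose-inducible Mtb Asd, DapB, CysH or TrpD, each grown in its selective medium. Strains were screened against the Prestwick library at 0.1 mM and 1% DMSO in 384-well format at low and high arabinose induction. Growth is read as OD600 after 10 h in triplicate.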
# [4] = system: E. coli TESEC Alr+ wild-type control; conditions: compound 0.1 mM; raw OD600 reference: median of DMSO wells 0.49, cell-free background 0.052
# Procedure: (§2)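 TESEC Mtb Alr E. coli (ΔaraC ΔtolC ΔentC Δalr ΔdadX, arabinose-inducible Mtb Alr) or the Alr+ wild-type control strain, grown in defined M9-fructose medium without D-alanine in 96-well plates with Prestwick library compounds at 0.1 mM and 1% DMSO. Low Alr induction is 0.1 µM arabinose and high induction is 10 mM arabinose.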
# [5] = system: E. coli TESEC Mtb Alr; conditions: compound 0.1 mM; remark: listed apart in the source
# Procedure: as §2
# [6] = arabinose 1000 nM, raw OD600 reference: median of DMSO wells 0.294, cell-free background 0.041
# [7] = arabinose 10000 nM, raw OD600 reference: median of DMSO wells 0.264, cell-free background 0.041
# [8] = arabinose 100000 nM, raw OD600 reference: median of DMSO wells 0.201, cell-free background 0.041
# [9] = arabinose 1000000 nM, raw OD600 reference: median of DMSO wells 0.193, cell-free background 0.041
# [10] = arabinose 10000000 nM, raw OD600 reference: median of DMSO wells 0.146, cell-free background 0.041
# [11] = arabinose induction (level): High, raw OD600 reference: median of DMSO wells 0.331, cell-free background 0.041
# [12] = arabinose induction (level): Low, raw OD600 reference: median of DMSO wells 0.417, cell-free background 0.041
# [13] = arabinose 100 nM, raw OD600 reference: median of DMSO wells 0.413, cell-free background 0.052
# [14] = arabinose 10000000 nM, raw OD600 reference: median of DMSO wells […], cell-free background 0.052
Compound,growth [1],"growth [2, 6]","growth [2, 7]","growth [2, 8]","growth [2, 9]","growth [2, 10]","growth [3, 11]","growth [3, 12]",growth [4],"growth [5, 13]","growth [5, 14]"
O=C(CCCN1CCC(O)(c2ccc(Cl)cc2)CC1)c1ccc(F)cc1 [Haloperidol],0.216 ± 0.0039,0.265 ± 0.012,0.273 ± 0.0054,0.192 ± 0.015,0.172 ± 0.0034,0.14 ± 0.0019,0.395 ± 0.047,0.452 ± 0.028,0.354 ± 0.006,0.4348 ± 0.0041,0.239 ± 0.012
CN[C@H](CC(C)C)C(=O)N[C@H]1C(=O)N[C@@H](CC(N)=O)C(=O)N[C@H]2C(=O)N[C@H]3C(=O)N[C@H](C(=O)N[C@H](C(=O)O)c4cc(O)cc(O)c4-c4cc3ccc4O)[C@H](O)c3ccc(c(Cl)c3)Oc3cc2cc(c3O[C@@H]2O[C@H](CO)[C@@H](O)[C@H](O)[C@H]2O[C@H]2C[C@](C)(N)[C@H](O)[C@H](C)O2)Oc2ccc(cc2Cl)[C@H]1O [Vancomycin hydrochloride],0.0502 ± 0.0016,0.084 ± 0.073,0.03873 ± 0.00032,0.0413 ± 0.0026,0.0388 ± 0.00044,0.0471 ± 0.0044,0.0662 ± 0.0062,0.0563 ± 0.011,0.0581 ± 0.0048,0.217 ± 0.15,0.0507 ± 0.00062
COc1ccc(CCN(C)CCCC(C#N)(c2ccc(OC)c(OC)c2)C(C)C)cc1OC (stereo not drawn) [Verapamil hydrochloride],0.185 ± 0.0071,0.25 ± 0.0055,0.27 ± 0.0044,0.195 ± 0.0032,0.116 ± 0.0045,0.149 ± 0.0027,0.243 ± 0.048,0.346 ± 0.095,0.461 ± 0.022,0.409 ± 0.005,0.258 ± 0.014
CCCNC(C)(C)COC(=O)c1ccccc1 [Meprylcaine hydrochloride],0.234 ± 0.0059,0.298 ± 0.0024,0.2777 ± 0.0023,0.211 ± 0.0098,0.215 ± 0.025,0.133 ± 0.0041,0.281 ± 0.061,0.338 ± 0.025,0.6187 ± 0.0042,0.419 ± 0.0049,0.339 ± 0.0092
CC(=O)O[C@]1(C(C)=O)CC[C@H]2[C@@H]3C=C(C)C4=CC(=O)CC[C@]4(C)[C@H]3CC[C@@]21C [Megestrol acetate],0.206 ± 0.022,0.285 ± 0.024,0.266 ± 0.013,0.16 ± 0.003,0.164 ± 0.0052,0.163 ± 0.016,0.441 ± 0.041,0.46 ± 0.026,0.212 ± 0.22,0.291 ± 0.12,0.302 ± 0.041
CCN(CC)CCNc1ccc(CO)c2sc3ccccc3c(=O)c12 [Hycanthone],0.0743 ± 0.0024,0.0851 ± 0.0084,0.0559 ± 0.00057,0.1 ± 0.0034,0.0552 ± 0.00075,0.0769 ± 0.0069,0.0901 ± 0.025,0.075 ± 0.0065,0.377 ± 0.0077,0.365 ± 0.042,0.232 ± 0.033
CC1(C)O[C@@H]2C[C@H]3[C@@H]4CCC5=CC(=O)CC[C@]5(C)[C@@]4(F)[C@@H](O)C[C@]3(C)[C@]2(C(=O)CCl)O1 [Halcinonide],0.215 ± 0.022,0.283 ± 0.011,0.2593 ± 0.0019,0.181 ± 0.027,0.123 ± 0.0028,0.152 ± 0.014,0.258 ± 0.052,0.36 ± 0.049,0.442 ± 0.032,0.413 ± 0.021,0.256 ± 0.019
CO[C@H]1/C=C/O[C@@]2(C)Oc3c(C)c(O)c4c(O)c(c(/C=N/N5CCN(C6CCCC6)CC5)c(O)c4c3C2=O)NC(=O)/C(C)=C\C=C\[C@H](C)[C@H](O)[C@@H](C)[C@@H](O)[C@@H](C)[C@H](OC(C)=O)[C@@H]1C [Rifapentine],0.0433 ± 0.00049,0.0468 ± 0.0029,0.04193 ± 0.00032,0.042 ± 0.00082,0.0431 ± 0.0013,0.04243 ± 0.00025,0.0584 ± 0.0025,0.0547 ± 0.0039,0.05153 ± 0.00031,0.0847 ± 0.014,0.0548 ± 0.0062
COc1ccccc1OCC(O)CO (stereo not drawn) [Guaifenesin],0.238 ± 0.0069,0.306 ± 0.021,0.274 ± 0.0056,0.191 ± 0.0043,0.19 ± 0.0056,0.141 ± 0.0035,0.427 ± 0.031,0.377 ± 0.14,0.535 ± 0.093,0.408 ± 0.011,0.345 ± 0.015
COc1ccnc(C[S+]([O-])c2nc3cc(OC(F)F)ccc3[nH]2)c1OC (stereo not drawn) [Pantoprazole sodium],0.168 ± 0.0022,0.218 ± 0.0049,0.28 ± 0.0076,0.18 ± 0.011,0.119 ± 0.0037,0.137 ± 0.0065,0.308 ± 0.1,0.296 ± 0.057,0.451 ± 0.013,0.399 ± 0.011,0.291 ± 0.022
CC/C(=C(/CC)c1ccc(O)cc1)c1ccc(O)cc1 [Diethylstilbestrol],0.0422 ± 0.0023,0.04 ± 0.0015,0.0413 ± 0.0044,0.0436 ± 0.0041,0.0394 ± 0.00096,0.0457 ± 0.0042,0.169 ± 0.011,0.0743 ± 0.016,0.0495 ± 0.0011,0.0551 ± 0.0059,0.0557 ± 0.0043
O=C(O[C@@H]1C[C@@H]2C[C@H]3C[C@H](C1)N2CC3=O)c1c[nH]c2ccccc12 [Dolasetron mesilate],0.204 ± 0.0058,0.25 ± 0.0086,0.238 ± 0.0033,0.137 ± 0.0054,0.0823 ± 0.0017,0.114 ± 0.0051,0.226 ± 0.044,0.482 ± 0.053,0.473 ± 0.027,0.405 ± 0.016,0.23 ± 0.036
CC1=C(/C=C/C(C)=C/C=C/C(C)=C\C(=O)O)C(C)(C)CCC1 [Isotretinoin],0.245 ± 0.0032,0.274 ± 0.016,0.24 ± 0.0073,0.218 ± 0.012,0.11 ± 0.0034,0.15 ± 0.004,0.328 ± 0.098,0.365 ± 0.073,0.425 ± 0.028,0.438 ± 0.0094,0.251 ± 0.014
